LANA-H2B inh: blocks KSHV LANA binding to histone H2A/H2B; inhibition, % (no concentration beside the values); 320,000 tested, 0.6% active; cell-free LANA-H2A/H2B peptide, fluorescence polarization; Q9QR71; in the data active = inhibition mostly above about 10%, no sharp cut-off; inactive = mostly below about 6.7%
ZTA counter: blocks Epstein-Barr virus ZTA, an EBNA-1 counter-screen | ZTA-DNA binding, fluorescence polarization | P03206 | 320,000 tested, 0.15% active | inhibition, % at 11 µM; in the data active = inhibition above about 33%
Target sequence (P03206 whole entry, looked up): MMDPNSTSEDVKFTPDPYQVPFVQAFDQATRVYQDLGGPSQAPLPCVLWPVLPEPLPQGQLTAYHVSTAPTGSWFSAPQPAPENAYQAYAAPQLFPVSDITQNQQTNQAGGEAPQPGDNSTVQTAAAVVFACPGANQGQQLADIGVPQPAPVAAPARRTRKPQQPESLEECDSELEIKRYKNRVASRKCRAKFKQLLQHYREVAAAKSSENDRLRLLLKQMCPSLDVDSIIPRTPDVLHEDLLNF
EBNA-1 inh: blocks EBNA-1 binding to DNA; AID 1950; EBNA-1 DNA binding, fluorescence polarization; inhibition, % at 14.8 µM; 300,000 tested, 0.34% active; in the data active = inhibition above about 28%
LYPLA2 inh: LYPLA2 (human) inhibition in PME1 counter-screen; O95372; recombinant LYPLA2, FP-Rh probe fluorescence polarization; inhibition, % at 5.9 µM; 320,000 tested, 0.38% active;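 active = inhibition above the screen-wide mean plus 3 SD, limit set per campaign, cut at about 26% in these data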;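 note: 0% = LYPLA2 with DMSO and 100% = wells lacking LYPLA2 enzyme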
Target sequence (O95372 whole entry, looked up): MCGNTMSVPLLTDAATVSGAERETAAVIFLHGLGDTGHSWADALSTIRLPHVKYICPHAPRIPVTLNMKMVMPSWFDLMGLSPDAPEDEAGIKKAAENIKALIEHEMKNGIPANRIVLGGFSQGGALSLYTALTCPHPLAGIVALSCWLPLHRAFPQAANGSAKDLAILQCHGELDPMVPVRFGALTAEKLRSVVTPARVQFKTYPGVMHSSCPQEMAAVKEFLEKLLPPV
LYPLA1 counter: blocks human lysophospholipase 1, a PME1 counter-screen; AID 2174; O75608; 320,000 tested, 0.16% active; inhibition, % at 5.9 µM; recombinant LYPLA1, FP-Rh probe fluorescence polarization;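 active = inhibition above the mean of all tested compounds plus 3 SD, set per campaign, cut at about 14% in these data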;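 note: inhibitors block serine hydrolase probe labeling of LYPLA1 so polarization falls; 0% = enzyme with DMSO and 100% = wells lacking LYPLA1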
Target sequence (O75608 whole entry, looked up): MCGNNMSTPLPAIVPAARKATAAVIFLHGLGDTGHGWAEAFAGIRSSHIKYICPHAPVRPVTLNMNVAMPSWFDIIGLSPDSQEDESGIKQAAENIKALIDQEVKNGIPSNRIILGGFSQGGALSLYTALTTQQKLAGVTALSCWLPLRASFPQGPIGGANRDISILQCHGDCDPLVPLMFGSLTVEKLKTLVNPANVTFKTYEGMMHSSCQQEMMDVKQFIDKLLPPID
EBNA-1 confirm: EBNA-1 (EBV) inhibition, confirmation | AID 2292 | Recombinant EBNA-1 DBD, Cy5-DNA fluorescence polarization | shares compounds with EBNA-1 inh | 830 tested, 35% active | inhibition, % at 14.8 µM;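 active = mean inhibition across replicates above a set limit taken from the earlier primary screen, cut at about 28% in these data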;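 note: plate controls were EBNA-1 protein with DMSO for no effect and wells lacking EBNA-1 for full effect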
ZTA DNA inh trip: ZTA (EBV) inhibition, triplicate counter-screen; 830 tested, under 10 active; inhibition, % at 11.1 µM; AID 2328; shares compounds with EBNA-1 inh; Zta-ZRE DNA binding, Cy5 fluorescence polarization;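 active = mean inhibition over triplicates above a set limit taken from the primary EBNA-1 screen, cut at about 37% in these data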;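 note: purified full length Zta protein with Cy5 labeled ZRE DNA probe; 0% = Zta with DMSO and 100% = wells lacking Zta protein; inhibitors lower polarization by freeing the labeled DNA probe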
* = called active by the depositor; · = no result shown. The list is not random: actives were taken first. Their share in the collection is about 1.4%.

SMILES | LANA-H2B inh | ZTA counter | EBNA-1 inh | LYPLA2 inh | LYPLA1 counter | EBNA-1 confirm | ZTA DNA inh trip
COc1ccc(OC)c(NC(=O)CS(=O)(=O)Cc2nc(-c3ccccc3C)oc2C)c1 | -7.7 | 1.0 | 56.8* | 2.7 | -0.8 | -12.4 | -2.2
COc1ccccc1NC(=O)Cn1c2ccccc2c2nc3n(c(=O)c21)CCS3 | -6.8 | -14.6 | 43.8* | -3.6 | 0.3 | 0.4 | -8.3
CCc1ccc(N2CC(C(=O)Nc3ccc(S(=O)(=O)NCC4CCCO4)cc3)CC2=O)cc1 (stereo unspecified) | 0.7 | 9.0 | 94.0* | 9.6 | -5.0 | 28.9* | -17.6
C=CCN1CC(=O)N2C(c3ccccc3)c3[nH]c4ccccc4c3C[C@H]2C1=O (stereo partly specified) | 0.7 | · | · | · | · | · | ·
CC(C)(C)c1ccc(C(=O)Cn2nc(C(=O)O)c3ccccc3c2=O)cc1 | 7.3 | 17.2 | 2.7 | 0.1 | -2.1 | · | ·
CC(OC(=O)/C=C/c1ccccc1)C(=O)N1CCc2ccccc21 (stereo unspecified) | -3.3 | -15.8 | -5.9 | 0.2 | -1.4 | · | ·
CCOC(=O)C1=C(C)Nc2nc(SCC)nn2C1c1ccc(OC)cc1 (stereo unspecified) | -2.9 | 1.8 | 32.5* | -5.6 | -4.2 | 6.2 | 2.3
COc1ccc(-c2cc(CCCC(=O)NCCc3ccc(OC)cc3OC)no2)cc1 | 4.3 | 1.1 | 36.1* | 0.7 | -4.7 | 46.1* | 13.3
O=C(NCc1ccc(-c2nc3ccccc3s2)cc1)c1cc2ccccc2o1 | 2.1 | 3.3 | 28.2* | -2.5 | 1.8 | 2.6 | 4.6
Cc1ccc(CNC(=O)Cn2c(=O)c3sccc3n(Cc3ccc([N+](=O)[O-])cc3)c2=O)cc1 | 3.3 | -7.2 | 8.1 | -13.6 | -10.1 | · | ·
CN(C)S(=O)(=O)NCCNC(=O)c1cc(OCC(F)(F)F)ccc1OCC(F)(F)F | 2.8 | -9.6 | -4.4 | 2.0 | -8.1 | · | ·
CCN1C(=O)[C@H]2[C@@H](c3ccc(-c4ccc(OC)cc4)cc3)N3CCC[C@@]3(C(=O)OC)[C@H]2C1=O | 3.6 | 16.7 | 13.4 | 0.9 | -3.1 | · | ·
Cc1ccc(NC(=O)c2cccc(S(=O)(=O)N3CCN(c4ccccc4)CC3)c2)nc1 | · | -2.2 | 2.3 | 3.2 | -2.4 | · | ·
Cc1ccc2c3c(cccc13)-c1ccccc1C2=O | · | 13.1 | -10.0 | -6.1 | 6.5 | · | ·
CCOc1ccc(NC(=O)c2cccc(NC(=O)c3ccccc3)c2)cc1 | 7.1 | 0.4 | 45.5* | -12.4 | -10.1 | 36.6* | -3.1
CCOC(=O)c1cnc(SCc2cccc3ccccc23)nc1N | 5.2 | 0.4 | 105.3* | -4.4 | -8.3 | 6.5 | 14.2
CN(CC1CCCN(CCc2ccccc2F)C1)C(=O)c1ccoc1 (stereo unspecified) | -1.1 | -16.4 | -5.7 | 1.6 | -0.5 | · | ·
Cc1ccc(Nc2nc3ccccc3c(=O)[nH]2)cc1C | -5.8 | -1.2 | -17.3 | -2.7 | -4.7 | · | ·
CCOC(=O)c1sc(N2C(=O)C(O)=C(C(=O)c3ccc(C)o3)C2c2cccc([N+](=O)[O-])c2)nc1C (stereo unspecified) | 0.8 | 23.1 | 32.7* | -21.0 | -10.1 | 17.0 | -20.4
Cc1ccc(NC(=O)Cc2ccccc2F)cc1S(=O)(=O)N1CCCCCC1 | 3.5 | -5.1 | · | -3.7 | -4.8 | · | ·
O=C(NCCc1ccc(F)cc1)c1ccc2c(=O)n3c(nc2c1)CCC3 | 2.3 | -12.5 | 44.9* | -3.3 | -2.2 | -3.9 | -4.7
CC(C)CNc1nc(N)c([N+](=O)[O-])c(NCC2CCCO2)n1 (stereo unspecified) | 1.3 | 4.2 | -9.1 | -1.1 | -1.8 | · | ·
CCOc1ccc(/C=N/NC(=O)c2nnn(-c3nonc3N)c2-c2ccc(OCC)cc2)cc1 | 8.5 | -7.8 | 35.0* | -3.7 | -5.0 | 0.8 | -0.9
CCN(CC)c1ccc(C(=O)Nn2cnc3ccccc3c2=O)cc1 | 1.8 | -6.4 | -1.8 | 0.8 | -0.7 | · | ·
Cc1sc2ncnc(SCC(=O)NNC(=O)COc3cccc4ccccc34)c2c1C | -2.6 | 16.7 | 119.0* | 4.6 | 2.8 | 97.9* | -11.5
SMILES | LANA-H2B inh | ZTA counter | EBNA-1 inh | LYPLA2 inh | LYPLA1 counter | EBNA-1 confirm | ZTA DNA inh trip
NC(=O)C[N+]1(CC#CC(O)(c2ccccc2)c2ccccc2)CCCC1 | 0.1 | 12.4 | 128.3* | 0.6 | 2.2 | 1.6 | -1.2
Cc1cc(NC(=O)c2cc(-c3cccc(OCC(C)C)c3)nc3ccccc23)no1 | 0.1 | -2.0 | 1.0 | -20.2 | -8.4 | · | ·
CC(=O)c1ccccc1NC(=O)COC(=O)c1cc2ccccc2[nH]1 | 3.9 | 29.6 | · | -7.0 | -2.9 | · | ·
COc1cc(CNC2CCCCCCC2)cc(Cl)c1OC | -2.9 | 2.3 | 89.9* | 8.0 | -0.5 | -3.4 | 2.1
COc1ccc(-c2nn(CCC#N)cc2C(=O)Nc2cccc(C(=O)O)c2)cc1OC | -0.9 | · | · | · | · | · | ·
CCCCn1c(N)c(N(CCC(C)C)C(=O)c2cc(-c3ccco3)nc3ccccc23)c(=O)[nH]c1=O | -3.1 | -2.7 | 51.3* | 3.6 | -1.6 | -16.5 | 2.9
CC1CCN(c2ccc3nnc(CCC(=O)Nc4cccc(F)c4)n3n2)CC1 | 2.3 | 7.0 | 12.9 | -6.9 | -3.4 | · | ·
O=C(CSc1ccc(-c2ccccc2)nn1)c1ccccc1 | 0.2 | -4.9 | 39.6* | 1.3 | -0.2 | -12.0 | -4.8
O=c1c2cc(N3CCOCC3)ccc2[nH]c(=S)n1Cc1cccc(Cl)c1 | -1.4 | 0.6 | 30.3* | 2.8 | 0.0 | 6.9 | 7.4
CC(C)(C)C(=O)Nc1ccc(C(=O)CSc2nnc(C3CC3)n2C2CC2)cc1 | 1.3 | -8.8 | · | -1.0 | 0.6 | · | ·
COc1ccc(NC(=O)c2ccc3c(c2)CCN3S(=O)(=O)c2ccccc2)c(OC)c1 | -1.0 | -1.1 | 28.3* | 8.2 | -2.1 | 15.1 | 5.0
O=C(NCCc1c[nH]c2ccccc12)C(=O)Nc1ccccc1 | -2.3 | 4.7 | 35.2* | 8.4 | -1.1 | 1.8 | -7.7
COc1ccc(NC(=O)c2cc(-c3cccnc3)nc3c(C)c(C)ccc23)c(OC)c1 | 2.0 | 8.0 | 33.2* | -1.9 | -2.5 | 23.5 | -6.5
O=C(OCc1cccc(C(F)(F)F)c1)c1ccc[nH]c1=O | 4.0 | 9.4 | 11.2 | -0.4 | 1.7 | · | ·
COC(=O)c1ccc(S(=O)(=O)c2ccc(Cl)cc2)c(N)c1 | -2.4 | 1.1 | 7.7 | 4.9 | 0.3 | · | ·
CC(=O)N1c2ccc(S(=O)(=O)NCC3CCC(C(=O)NC4CCCCC4)CC3)cc2CC1C (stereo unspecified) | 1.7 | 2.7 | 41.3* | 6.2 | 6.0 | -5.0 | -6.0
COC(=O)Cc1c(C)c2ccc(OC3CCCCC3=O)c(C)c2oc1=O (stereo unspecified) | 2.7 | 23.8 | 125.4* | 12.2 | 1.8 | -1.4 | -3.9
Cc1ccc(CN2CCN(C3CCC3)CC2CCO)cc1 (stereo unspecified) | 2.6 | -6.3 | -7.1 | 2.1 | -0.7 | · | ·
